Assay outcomes as filed in PubChem BioAssay.
AMA1-RON2 inh – qHTS for Inhibitors of AMA1-RON; Towards Development of Antimalarial Drug Lead: Primary Screen; Plasmodium falciparum AMA1 (3D7) - RON2 peptide interaction; AlphaScreen AMA1-biotinylated RON2 peptide binding; Potency, µM (top dose mostly 58.2 µM), for inactives: at the highest dose activity change, negative = inhibition, hits mostly inhibitors; 360,000 tested, 0.2% active; AID 720542, 2013;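 further: potency means the concentration at half of the fitted maximal effect; 0% = vehicle wells and -100% = peptide control; nearly all actives have a fitted effect of over 45% in size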
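AMA1 (3D7) with his tag at 25 nM final met compounds first, then biotinylated RON2 peptide at 25 nM; detection used donor plus acceptor beads, 10 µg/mL apiece, read by AlphaScreen after 30 min at room temperature.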
Pf growth 96h – Primary qHTS for delayed death inhibitors of the malarial parasite plastid, 96 hour incubation; Potency, µM (series often up to 28.7 µM), without a hit: at the highest dose activity change, negative = inhibition, actives largely listed as inhibitors; AID 504834, 2011; P. falciparum luciferase reporter growth, 96 h; 320,000 tested, 6.9% active; further: potency means the concentration at half of the fitted maximal effect; on the % scale 0 is the no-effect control and ±100 the full control effect
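96 h incubation, 37 C, 5% CO2, of luciferase-reporter P. falciparum-infected RBCs (2% hematocrit, 0.05% parasitemia final) with test compounds; endpoint luminescence.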
SARS PLP yeast – qHTS of Yeast-based Assay for SARS-CoV PLP; S. cerevisiae expressing SARS-CoV PLpro, growth rescue; Potency, µM (titrated, usually from 32.9 µM), inactives show at the top dose activity, positive = growth rescue, most hits filed as activators; 330,000 tested, 0.19% active; AID 485353, 2010; calls by dose curve; further: potency means the concentration at half of the fitted maximal effect; 0% is about no effect; nearly all actives have a fitted effect of over 55% in size
Pf growth 48h – Primary qHTS for delayed death inhibitors of the malarial parasite plastid, 48 hour incubation | AID 504832, 2011 | Potency, µM (series often up to 28.7 µM), inactives show top-dose activity change, negative = inhibition, usual class: inhibitors | P. falciparum luciferase growth in erythrocytes, 48 h | 310,000 tested, 5.9% active; further: potency means the concentration at half of the fitted maximal effect; on the % scale 0 is the no-effect control and ±100 the full control effect
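Firefly luciferase activity from engineered P. falciparum reports growth; inhibitors lower the luminescent signal. Cultures contained 2% hematocrit erythrocytes at 0.1% final parasitemia.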
Shiga inhibitor – A qHTS for Small Molecule Inhibitors of Shiga Toxin. Vero cells, Shiga toxin protein synthesis inhibition reporter. inhibition, % at 38.7 µM. 290,000 tested, 9.2% active. AID 2315, 2010; in the data active means inhibition mostly above about 28%, no sharp cut-off; inactive means mostly below about 43%; further: 0% is about no effect
CHX counter – Cycloheximide Counterscreen for Small Molecule Inhibitors of Shiga Toxin; AID 2314, 2010; max response, %; cell reporter, cycloheximide protein synthesis inhibition counterscreen; 300,000 tested, 12% active; in the data active means max response mostly above about 13%, no sharp cut-off; inactive means mostly below about 14%; further: read at 38.3 µM for the half of the compounds with a filed dose; 0% is about no effect
An asterisk follows results filed as active. A selection: hits, their analogues and other compounds. The true share with any hit is near 19%. Unless noted, the call rests on the fitted dose curve; in most records, active means well fitted curve in the direction sought with a large enough effect; inconclusive means small, poorly fitted or top-dose-only effect, or another doubt; inactive means no such curve, though single readings can be large; an effect the other way counts as inactive or inconclusive.

Cc1ccc(CNC(=O)c2ccc(N3CCC4(CC3)CC(c3cccc(Br)c3)=NO4)c(NC(=O)c3ccc(Br)cc3)c2)cc1 was read as AMA1-RON2 inh -3% and SARS PLP yeast 6%.
For Cc1nc(/N=C(\N)NC(=O)c2ccccc2)nc2ccccc12 the results were AMA1-RON2 inh 18%, Pf growth 96h 2%, SARS PLP yeast -12%, Pf growth 48h 17%, Shiga inhibitor 52* and CHX counter 50*.
Screening COC(=O)c1ccccc1NC(=O)c1cccc(COc2ccccc2Cl)c1 returned AMA1-RON2 inh -39%, Pf growth 96h 204%, SARS PLP yeast 0%, Shiga inhibitor 89* and CHX counter 86*.
`O=C(COc1ccccc1Cl)NC(=S)N1CCc2ccccc21` gave AMA1-RON2 inh 19%, Pf growth 96h inconclusive, SARS PLP yeast 0%, Pf growth 48h 44%, Shiga inhibitor 57 and CHX counter 50*.
`Cn1c(SCc2ccccn2)nnc1-c1cnccn1` gave AMA1-RON2 inh 0%, Pf growth 96h -1%, SARS PLP yeast 0%, Pf growth 48h 39%, Shiga inhibitor 57* and CHX counter 38*.
Screening CCOC(=O)C1=C(C)Nc2ccccc2N=C1NC(=O)c1cc(C)on1 returned AMA1-RON2 inh 48%, Pf growth 96h 1%, SARS PLP yeast -3% and Pf growth 48h inconclusive.
`O=C(C#Cc1ccccc1)Nc1ccc(F)cc1` gave AMA1-RON2 inh 9%, Pf growth 96h inconclusive, SARS PLP yeast -8%, Pf growth 48h inconclusive, Shiga inhibitor 32* and CHX counter 34*.
For Cc1cccc(C(=O)n2c(=S)nc3cc(C)ccn32)c1 the results were AMA1-RON2 inh inconclusive, Pf growth 96h 350%, SARS PLP yeast -2%, Pf growth 48h 46%, Shiga inhibitor 126* and CHX counter 46*.
Cc1cccc(C(=O)Nc2ccn(C)n2)c1 was read as AMA1-RON2 inh 4%, Pf growth 96h 138%, SARS PLP yeast -3% and Pf growth 48h 96%.
For CN1CCN(C(=O)c2cc(COc3c(F)cccc3F)on2)CC1c1ccccc1 (stereo not drawn) the results were AMA1-RON2 inh 12%, Pf growth 96h 4.1µM*, SARS PLP yeast 0%, Pf growth 48h -1%, Shiga inhibitor 3 and CHX counter -2.
Screening C[C@]1(C(=O)NCCN2CCOCC2)C=C[C@@H](Cc2ccccc2)N1C(=O)c1ccccc1 returned AMA1-RON2 inh 13%, Pf growth 96h -23%, SARS PLP yeast 1%, Pf growth 48h 18%, Shiga inhibitor -12 and CHX counter -5.
`O=C1NCCCC2c3c(cc(Br)c(O)c3Br)OC12N1CCOCC1` (stereo not drawn) gave AMA1-RON2 inh inconclusive, Pf growth 96h inconclusive, SARS PLP yeast 6%, Pf growth 48h 2%, Shiga inhibitor 3 and CHX counter 5.
Cc1ccc(S(=O)(=O)N2CCN(S(=O)(=O)c3cccs3)CC2)cc1 was read as AMA1-RON2 inh 1%, Pf growth 96h 2%, SARS PLP yeast 1%, Pf growth 48h 18%, Shiga inhibitor 56* and CHX counter 33*.
Cc1cc(=O)[nH]c(N/N=C/C(C)c2ccccc2)n1 (stereo not drawn) was read as AMA1-RON2 inh 97%, Pf growth 96h -5%, SARS PLP yeast -1%, Pf growth 48h 14%, Shiga inhibitor 2 and CHX counter 10.
For COc1ccc(NC(=O)c2ccc3nc[nH]c3c2)c(OC)c1 the results were AMA1-RON2 inh -4%, Pf growth 96h 42%, SARS PLP yeast -1%, Pf growth 48h 19%, Shiga inhibitor 11 and CHX counter 10.
For COc1ccccc1NS(=O)(=O)c1ccc(C)c(C(N)=O)c1 the results were AMA1-RON2 inh 11%, Pf growth 96h 5.2µM*, SARS PLP yeast 1%, Pf growth 48h 16%, Shiga inhibitor -5 and CHX counter -1.
Cc1cc(N/N=C/c2ccccc2)nc(NCc2ccccc2)n1 was read as AMA1-RON2 inh -11%, Pf growth 96h 1.5µM*, SARS PLP yeast -21%, Pf growth 48h 2.3µM*, Shiga inhibitor 14 and CHX counter 24*.
For O=C(CSc1nc2ccccc2s1)c1cc2ccccc2o1 the results were AMA1-RON2 inh 55%, Pf growth 96h 9%, Pf growth 48h -11%, Shiga inhibitor 45 and CHX counter 24*.
`O=C(Nc1nccs1)NC1CCCCC1` gave AMA1-RON2 inh 0%, Pf growth 96h 12%, SARS PLP yeast 1%, Pf growth 48h 2.9µM*, Shiga inhibitor 18 and CHX counter 14.
`O=C(Cn1sc2ccccc2c1=O)Nc1ccccc1` gave AMA1-RON2 inh -17%.
O=C1CCCC2=C1C(c1ccccc1)CC(=O)N2c1ccc(F)cc1F (stereo not drawn) was read as AMA1-RON2 inh -4%, Pf growth 96h 90%, SARS PLP yeast -3%, Pf growth 48h inconclusive, Shiga inhibitor -9 and CHX counter 5.
For CC(Oc1cccc(Cl)c1)C(=O)Nc1ccccc1N1CCCCC1 (stereo not drawn) the results were AMA1-RON2 inh -3%, Pf growth 96h 12µM*, SARS PLP yeast -2% and Pf growth 48h 5.9µM*.
`COCCNC(=O)C(=O)N/N=C/c1ccccc1C(F)(F)F` gave AMA1-RON2 inh 9%, Pf growth 96h inconclusive, SARS PLP yeast 10%, Pf growth 48h -4%, Shiga inhibitor 12 and CHX counter 1.
For O=C(NC(=S)Nc1ccc2c(c1)OCO2)c1ccccc1 the results were AMA1-RON2 inh 49%, Pf growth 96h 40%, SARS PLP yeast 5%, Pf growth 48h 75%, Shiga inhibitor 102* and CHX counter 47*.
Screening COc1cc(-c2noc(C)c2C#Cc2ccccn2)cc(OC)c1OC returned AMA1-RON2 inh 3%, Pf growth 96h inconclusive, SARS PLP yeast -3%, Pf growth 48h 5%, Shiga inhibitor -2 and CHX counter -1.
Screening O=C(NC1CC1(c1ccccc1)c1ccccc1)c1ccccc1 (stereo not drawn) returned AMA1-RON2 inh 18%.
COc1cccc(C(=O)CSc2nccn2C)c1 was read as AMA1-RON2 inh 0%, Pf growth 96h 12µM*, SARS PLP yeast 1%, Pf growth 48h 77%, Shiga inhibitor 97* and CHX counter 31*.
